Measured values: PubChem BioAssay (EPA / NIEHS)
Where “and” joins values, the source holds several entries; their conditions need not be identical. Identical values can stand only once. The source holds several records for some structures; these can differ, active in one and inactive in another. Calls of active or inactive are those of the source. The calls were made as follows: active = hit-call score of the fitted dose curve at least 0.9, where 1 is the maximum; inactive = score below 0.9.

Tests used:
[1] = molecular target: Paired box protein Pax-6 (Homo sapiens) (UniProt P26367); test: ATG_Pax6_CIS: Attagene CIS-FACTORIAL HepG2 Assay for human Paired Box 6 (PAX6) (AID 2282956); details: HepG2 CIS-FACTORIAL PAX6 reporter transcription, RNA readout; actives raise or lower the signal
Paired box protein Pax-6 (Homo sapiens), sequence (P26367 whole entry, looked up): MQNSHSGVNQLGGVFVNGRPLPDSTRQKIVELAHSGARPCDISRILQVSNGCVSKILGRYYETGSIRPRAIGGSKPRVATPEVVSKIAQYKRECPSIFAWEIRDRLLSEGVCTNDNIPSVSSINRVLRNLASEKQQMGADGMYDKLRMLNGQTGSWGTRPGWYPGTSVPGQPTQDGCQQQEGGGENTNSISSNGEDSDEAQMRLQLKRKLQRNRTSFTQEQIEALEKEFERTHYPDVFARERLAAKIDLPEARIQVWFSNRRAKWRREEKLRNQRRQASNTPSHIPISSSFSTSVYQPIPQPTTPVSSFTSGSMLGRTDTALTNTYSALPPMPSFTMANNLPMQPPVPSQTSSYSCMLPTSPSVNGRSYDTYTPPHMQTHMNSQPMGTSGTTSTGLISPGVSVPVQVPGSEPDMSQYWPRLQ
Procedure, shortened: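 HepG2 cells transiently transfected with cis-promoter-driven multiplexed reporter units sensing endogenous transcription factor activity; 24 h chemical exposure. Reporter mRNA quantified by RT-PCR, 6-FAM labelling, HpaI digestion and capillary electrophoresis; bidirectional fit versus DMSO baseline.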

[2] = ATG_PXRE_CIS: Attagene CIS-FACTORIAL HepG2 Assay for human Pregnane X Receptor Element (PXRE) (AID 2282957); details: HepG2 Attagene CIS-FACTORIAL PXRE reporter, mRNA; actives raise or lower the signal
Procedure, shortened: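 Transiently transfected HepG2 cells were dosed and incubated for 24 h. RNA was then isolated, DNase-treated, reverse-transcribed and reporter sequences amplified. Labeled, HpaI-digested fragments were quantified by capillary electrophoresis against DMSO.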

[3] = ATG_RORE_CIS: Attagene CIS-FACTORIAL HepG2 Assay for human RAR-related Orphan Receptor Element (RORE) (AID 2282959); details: HepG2 Attagene cis-factorial RORE reporter, mRNA; actives raise or lower the signal
Procedure, shortened: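 HepG2 cells carrying transiently transfected cis-regulated reporter units; RORE-driven reporter mRNA quantified 24 h post-dosing by RT-PCR, 6-FAM primer extension, HpaI digestion and capillary electrophoresis. Bidirectional fit versus DMSO.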

[4] = ATG_Sox_CIS: Attagene CIS-FACTORIAL HepG2 Assay for human SRY-box transcription factor (SOX) (AID 2282960); details: HepG2 Attagene cis-factorial SOX reporter, mRNA; actives raise or lower the signal
Procedure, shortened: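 HepG2 cells transiently transfected with multiple cis-regulated reporter units, then dosed for 24 h. Reporter mRNA quantified by RT-PCR, fluorescent labelling, HpaI digestion and capillary electrophoresis; bidirectional fit versus DMSO.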

[5] = molecular target: Transcription factor Sp1 (Homo sapiens) (UniProt P08047); test: ATG_Sp1_CIS: Attagene CIS-FACTORIAL HepG2 Assay for human Specificity Protein 1 (Sp1) (AID 2282961); details: HepG2 Sp1 cis-reporter transcription, actives raise or lower the signal
Transcription factor Sp1 (Homo sapiens), sequence (P08047 whole entry, looked up): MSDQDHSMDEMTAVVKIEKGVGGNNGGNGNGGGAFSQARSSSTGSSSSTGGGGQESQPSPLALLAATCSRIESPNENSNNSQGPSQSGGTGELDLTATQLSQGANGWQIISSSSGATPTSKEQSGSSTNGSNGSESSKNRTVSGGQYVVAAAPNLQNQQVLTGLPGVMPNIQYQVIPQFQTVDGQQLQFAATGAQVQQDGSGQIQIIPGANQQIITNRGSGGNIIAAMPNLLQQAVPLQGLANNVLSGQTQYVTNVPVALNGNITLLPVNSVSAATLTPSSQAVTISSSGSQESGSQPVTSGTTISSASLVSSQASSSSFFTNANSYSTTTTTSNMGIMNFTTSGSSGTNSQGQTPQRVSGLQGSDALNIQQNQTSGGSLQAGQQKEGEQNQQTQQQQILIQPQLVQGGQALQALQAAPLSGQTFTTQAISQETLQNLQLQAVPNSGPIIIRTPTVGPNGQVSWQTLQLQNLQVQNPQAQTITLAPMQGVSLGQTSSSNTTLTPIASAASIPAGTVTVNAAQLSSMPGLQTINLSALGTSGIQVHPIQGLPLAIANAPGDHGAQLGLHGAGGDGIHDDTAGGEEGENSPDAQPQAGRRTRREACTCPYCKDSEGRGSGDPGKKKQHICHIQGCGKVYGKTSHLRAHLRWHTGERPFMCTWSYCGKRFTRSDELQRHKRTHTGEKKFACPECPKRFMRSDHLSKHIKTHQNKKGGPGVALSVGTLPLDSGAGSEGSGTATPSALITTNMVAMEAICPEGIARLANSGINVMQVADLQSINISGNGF
Procedure, shortened: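 HepG2 cells transiently transfected with multiplexed cis-regulated reporter constructs, chemical exposure 24 h. Reporter mRNA quantified by RT-PCR with capillary electrophoresis; bidirectional fit relative to DMSO.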

[6] = ATG_SREBP_CIS: Attagene CIS-FACTORIAL HepG2 Assay for human Sterol Regulatory Element Binding (SREBP) (AID 2282962); details: HepG2 Attagene cis-factorial SREBP reporter, mRNA; actives raise or lower the signal
Procedure, shortened: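 HepG2 cells transiently transfected with multiplexed cis-promoter reporter units sensing endogenous transcription factors; reporter mRNA measured 24 h after dosing by RT-PCR, 6-FAM labeling, HpaI digestion and capillary electrophoresis. Bidirectional fit versus DMSO.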

[7] = molecular target: Signal transducer and activator of transcription 3 (Homo sapiens) (UniProt P40763); test: ATG_STAT3_CIS: Attagene CIS-FACTORIAL HepG2 Assay for human Signal Transducer and Activator of Transcription 3 (STAT3) (AID 2282963); details: HepG2, Attagene cis-factorial STAT3 reporter transcription; actives raise or lower the signal
Signal transducer and activator of transcription 3 (Homo sapiens), sequence (P40763 whole entry, looked up): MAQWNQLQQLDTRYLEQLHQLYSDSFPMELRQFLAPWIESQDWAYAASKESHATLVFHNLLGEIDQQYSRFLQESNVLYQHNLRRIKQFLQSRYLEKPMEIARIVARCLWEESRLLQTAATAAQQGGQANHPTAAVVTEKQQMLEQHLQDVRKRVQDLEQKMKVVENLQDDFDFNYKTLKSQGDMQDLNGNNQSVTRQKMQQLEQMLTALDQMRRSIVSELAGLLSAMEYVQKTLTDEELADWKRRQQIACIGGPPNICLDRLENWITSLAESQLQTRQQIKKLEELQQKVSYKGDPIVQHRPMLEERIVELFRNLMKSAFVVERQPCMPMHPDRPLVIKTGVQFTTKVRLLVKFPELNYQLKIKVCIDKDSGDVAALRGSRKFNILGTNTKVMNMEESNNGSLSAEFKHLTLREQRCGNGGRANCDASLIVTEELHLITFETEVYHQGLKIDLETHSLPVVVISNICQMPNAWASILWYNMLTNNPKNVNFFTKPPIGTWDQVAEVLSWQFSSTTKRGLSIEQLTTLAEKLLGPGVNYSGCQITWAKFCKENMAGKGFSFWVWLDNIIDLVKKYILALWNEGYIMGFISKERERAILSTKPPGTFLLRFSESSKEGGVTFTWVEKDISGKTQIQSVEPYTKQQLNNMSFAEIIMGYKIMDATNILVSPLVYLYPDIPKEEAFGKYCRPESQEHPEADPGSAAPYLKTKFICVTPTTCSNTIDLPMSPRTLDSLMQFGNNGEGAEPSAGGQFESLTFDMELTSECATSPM
Procedure, shortened: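 Values derive from bidirectional fits relative to DMSO of reporter mRNA levels, measured by RT-PCR with capillary electrophoresis, in HepG2 cells carrying transiently transfected cis-regulated reporter units and exposed 24 h.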

[8] = ATG_TCF_b_cat_CIS: Attagene CIS-FACTORIAL HepG2 Assay for human T-Cell-Factor with beta-catenin (TCF/b-cat) (AID 2282965); details: HepG2 TCF/beta-catenin cis-reporter transcription, actives raise or lower the signal
Procedure, shortened: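 Cells of the HepG2 line carry transiently transfected reporter units whose promoters respond to endogenous factors. Twenty-four hours post-dosing, reporter mRNA induction is measured by fluorescent RT-PCR and capillary electrophoresis, with DMSO as baseline.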

[9] = ATG_TA_CIS: Attagene CIS-FACTORIAL HepG2 Assay for human TA Basal Promoter (AID 2282964); details: HepG2 Attagene CIS-factorial TA basal promoter reporter; actives raise or lower the signal
Procedure, shortened: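 Fluorescence from labelled RT-PCR reporter fragments, separated by capillary electrophoresis, gives the signal. Cells: HepG2 transiently carrying multiple reporter units, 24 h chemical dosing. Gain or loss relative to DMSO.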

[10] = ATG_PPRE_CIS: Attagene CIS-FACTORIAL HepG2 Assay for human Peroxisome Proliferator-activated Response Element (PPRE) (AID 2282958); details: HepG2 PPRE cis-element reporter, Attagene transcription factor profiling; actives raise or lower the signal
Procedure, shortened: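 HepG2 cells are transiently transfected with multiplexed cis-promoter reporter units to report endogenous PPAR activity. After 24 h dosing, reporter mRNA is read by RT-PCR and capillary electrophoresis. Fitting is bidirectional against DMSO.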

Measured: AC50

CCCCCCOC(=O)c1ccccc1C(=O)OCCCCCC
active: [2] 3.19 µM
not listed: [9] | [10]
inactive: all other assays above

c1cc2ccc3cccc4ccc(c1)c2c34
active: [2] 8.77 µM
not listed: [10]
inactive: all other assays above

CO/C=C(/C(=O)OC)c1ccccc1COc1cccc(C(F)(F)F)n1
inactive: [4] | [5] | [7]
active: [1] 31.9 µM | [2] 3.54 µM | [3] 23 µM | [6] 4.44 µM | [8] 26.4 µM

Cc1ccc(O)c(C)c1
active: [8] 168 µM
not listed: [10]
inactive: all other assays above

Cc1ccccc1[N+](=O)[O-]
not listed: [9] | [10]
inactive: all other assays above

Clc1ccc(Cl)cc1
not listed: [9] | [10]
inactive: all other assays above

Cc1cccc(C)c1N
not listed: [9] | [10]
inactive: all other assays above

Nc1ccc(-c2ccc(N)cc2)cc1
not listed: [10]
inactive: all other assays above

CCOCCOC(C)=O
not listed: [9] | [10]
inactive: all other assays above

COc1ccc(O)c(C(C)(C)C)c1
active: [1] 146 µM | [2] 8.2 µM | [5] 184 µM | [8] 162 µM
inactive: [4] | [6] | [7] | [9]

CC(c1ccc(O)cc1)(c1ccc(O)cc1)c1ccc(O)cc1
active: [1] 11.1 µM | [2] 0.575 µM | [3] 11.1 µM | [5] 19.6 µM | [6] 2.64 µM | [8] 11.9 µM
inactive: [4] | [7]

CC1=C2C[C@H]3[C@@H](CC=C4C[C@@H](O)CC[C@@]43C)[C@@H]2CC[C@]12O[C@@H]1C[C@H](C)CN[C@H]1[C@H]2C
active: [1] 13.5 µM | [3] 12.9 µM | [5] 12.8 µM | [9] 12.7 µM
not listed: [10]
inactive: all other assays above

CCCN(CCC)N=O
not listed: [10]
inactive: all other assays above

C[C@]12CCC(=O)C=C1CC[C@@H]1[C@@H]2CC[C@@]2(C)[C@H]1CC[C@]2(C)O
inactive: [1] | [10] | [3] | [4] | [5] | [6] | [7] | [8]
active: [6] 57.5 µM and 45.9 µM and 62.4 µM | [8] 55.7 µM and 15.9 µM

CN(C)c1nc(=O)n(C2CCCCC2)c(=O)n1C
active: [2] 50 µM
not listed: [10]
inactive: all other assays above

CCNc1nc(NC(C)C)nc(SC)n1
active: [2] 13.5 µM
not listed: [9] | [10]
inactive: all other assays above

C1CC2OC2CC1C1CO1 (stereo not given)
active: [2] 59.2 µM
not listed: [9] | [10]
inactive: all other assays above

O=C(NC(=O)c1c(F)cccc1F)Nc1cc(Cl)c(OC(F)(F)C(F)F)c(Cl)c1
not listed: [9] | [10]
inactive: all other assays above

O=S(=O)(O)C(F)(F)C(F)(F)C(F)(F)C(F)(F)C(F)(F)C(F)(F)F
active: [2] 51.4 µM [middle of 4 runs]
not listed: [9] | [10]
inactive: all other assays above
